# Measurements as given in PubChem BioAssay.
# Calls of active or inactive are those of the source. Unless noted, the rule behind the calls is not given here.
# Tests used:
# [1] = HepG2 liver cancer cell viability effects, profiling panel, resazurin fluorescence, 24 h, PK04 Diversity Set (AID 1172); settings: higher = more signal
# [2] = basal S. cerevisiae growth modulation, no modifier, primary screen, OD600, strain BY4716, 24 h, basal condition (AID 1173); settings: OD600, 24 h, higher = more signal, called active from +8 up or from −8 down
# [3] = MM1S myeloma cell viability, profiling panel, resazurin fluorescence, basal, 24 h, PK04 Diversity Set (AID 1174); settings: higher = more signal, called active from +8 up or from −8 down;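 note: MM1S multiple myeloma cell line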
# [4] = molecular target: Dihydroorotate dehydrogenase (quinone), mitochondrial (Plasmodium falciparum (isolate 3D7)) (UniProt Q08210); assay: PfDHODH enzyme inhibitors, primary screen, biochemical, C-terminal His tag, absorbance 600 nm (AID 1175); settings: DCIP absorbance 600 nm, higher = more signal, called active from +8 up or from −8 down;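 note: recombinant parasite enzyme with a five histidine tag at its C terminus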
# [5] = P. aeruginosa biofilm formation inhibitors, primary screen, strain PAO1, LB-PBS medium, absorbance 600 nm (AID 1176); settings: P. aeruginosa PAO1 growth/biofilm, A600, 12 h; higher = more signal
# [6] = S. cerevisiae RM11-1a growth modifiers, primary screen, strain RM11-1a, OD600, basal, 24 h (AID 1177); settings: OD600, 24 h, higher = more signal, called active from +8 up or from −8 down;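 note: cultures grown under basal conditions with no added stressor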
# [7] = E. coli acrAB mutant growth effects, primary screen, E. coli filamentation inducers, strain DRC39, OD650, 24 h (AID 1178); settings: higher = more signal, called active from +8 up or from −8 down;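 note: growth measured as culture turbidity by optical density at 650 nm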
# [8] = E. coli acrAB mutant growth effects, primary screen, E. coli filamentation inducers, strain DRC39, OD650, 48 h (AID 1179);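 note: screen aims at cell division blockers that make cells filament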; settings: E. coli DRC39 delta-acrAB growth, higher = more signal, called active from +8 up or from −8 down
# [9] = RPMI8226 myeloma cell viability, profiling panel, resazurin fluorescence, basal, 24 h, PK04 Diversity Set (AID 1180); settings: higher = more signal;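 note: RPMI8826 multiple myeloma cell line at 5000 cells per well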
# [10] = molecular target: E3 ubiquitin-protein ligase XIAP (Homo sapiens) (UniProt P98170); assay: XIAP binders, primary screen, biophysical, small-molecule microarray, fluorescence 635 nm (AID 1181); settings: small-molecule microarray binding, higher = more signal;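 note: score merges 667 nm emission and signal to noise over triplicate slides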
# [11] = system: XIP peptide (Xip251-270) binding; assay: small-molecule binders of XIP peptide, primary screen, biochemical, small-molecule microarray, fluorescence 635/667 nm, 0.1 µg/mL protein (AID 1182); settings: fluorescent protein binding, 635 nm, higher = more signal, called active from +8 up or from −8 down
# XIP peptide (Xip251-270) = assay: small-molecule binders of XIP peptide, primary screen, biochemical, small-molecule microarray, fluorescence 635/667 nm, 0.5 µg/mL protein (AID 1183); settings: small-molecule microarray binding, fluorescence 635 nm; higher = more signal
# [12] = Plasmodium falciparum growth inhibition, primary screen, strain 3D7, DAPI fluorescence, 100 nL (AID 1184);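 note: parasites grown inside human red blood cells in medium with human serum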; settings: P. falciparum 3D7 growth, 3 d, higher = more signal
# [13] = molecular target: Homeobox protein Hox-A13 (Mus musculus) (UniProt Q62424); assay: inhibitors of HoxA13-DNA binding, primary screen, biochemical, fluorescence polarization, labeled oligonucleotide (AID 1185); settings: 15 min, higher = more signal, called active from +8 up or from −8 down
# Chain of Homeobox protein Hox-A13 (Mus musculus) (Q62424 whole entry, looked up): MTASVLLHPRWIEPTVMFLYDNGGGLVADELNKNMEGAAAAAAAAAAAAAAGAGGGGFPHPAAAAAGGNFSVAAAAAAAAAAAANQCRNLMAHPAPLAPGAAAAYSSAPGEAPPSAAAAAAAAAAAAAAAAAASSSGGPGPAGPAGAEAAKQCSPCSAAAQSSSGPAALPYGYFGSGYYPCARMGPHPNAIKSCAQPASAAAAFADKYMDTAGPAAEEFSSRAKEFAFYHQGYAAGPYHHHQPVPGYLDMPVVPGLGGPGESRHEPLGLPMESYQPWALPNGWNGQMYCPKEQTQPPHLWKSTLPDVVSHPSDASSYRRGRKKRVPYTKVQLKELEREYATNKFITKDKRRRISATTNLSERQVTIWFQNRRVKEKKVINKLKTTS
# Chain of Dihydroorotate dehydrogenase (quinone), mitochondrial (Plasmodium falciparum (isolate 3D7)) (Q08210 whole entry, looked up): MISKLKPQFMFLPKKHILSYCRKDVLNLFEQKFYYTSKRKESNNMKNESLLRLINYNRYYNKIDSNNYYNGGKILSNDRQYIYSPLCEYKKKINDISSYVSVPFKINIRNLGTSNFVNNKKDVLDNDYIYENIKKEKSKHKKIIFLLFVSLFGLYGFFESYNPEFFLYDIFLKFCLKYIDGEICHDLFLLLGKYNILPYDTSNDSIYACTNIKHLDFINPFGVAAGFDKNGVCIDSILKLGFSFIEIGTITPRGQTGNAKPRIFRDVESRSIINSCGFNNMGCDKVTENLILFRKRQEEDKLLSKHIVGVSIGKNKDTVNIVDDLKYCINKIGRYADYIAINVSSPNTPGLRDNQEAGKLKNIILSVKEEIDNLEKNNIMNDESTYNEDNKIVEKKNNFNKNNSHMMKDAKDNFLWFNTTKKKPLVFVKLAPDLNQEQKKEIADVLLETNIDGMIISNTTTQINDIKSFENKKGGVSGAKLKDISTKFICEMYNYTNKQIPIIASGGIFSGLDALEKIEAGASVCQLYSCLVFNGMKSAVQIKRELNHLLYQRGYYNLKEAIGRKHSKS
# Chain of E3 ubiquitin-protein ligase XIAP (Homo sapiens) (P98170 whole entry, looked up): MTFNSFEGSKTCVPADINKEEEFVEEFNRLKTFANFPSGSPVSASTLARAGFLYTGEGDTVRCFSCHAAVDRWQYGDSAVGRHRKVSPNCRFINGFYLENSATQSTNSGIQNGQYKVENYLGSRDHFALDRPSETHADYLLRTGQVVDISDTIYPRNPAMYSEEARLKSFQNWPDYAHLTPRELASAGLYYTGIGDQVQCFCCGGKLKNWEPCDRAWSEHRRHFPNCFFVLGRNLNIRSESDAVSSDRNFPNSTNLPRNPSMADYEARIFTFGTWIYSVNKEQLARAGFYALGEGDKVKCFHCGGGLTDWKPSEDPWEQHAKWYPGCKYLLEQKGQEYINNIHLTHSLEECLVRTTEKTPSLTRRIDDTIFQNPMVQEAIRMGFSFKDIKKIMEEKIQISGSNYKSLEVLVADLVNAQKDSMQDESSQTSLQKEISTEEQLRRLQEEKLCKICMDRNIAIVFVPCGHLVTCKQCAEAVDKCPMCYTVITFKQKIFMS
SMILES,z-score [1],z-score [2],z-score [3],composite z-score [4],z-score [5],z-score [6],z-score [7],z-score [8],z-score [9],composite z-score [10],composite z-score [11],composite z-score (XIP peptide (Xip251-270)),z-score [12],z-score [13]
Cc1cc2c(nc1C)CCCN2CC(O)CN1CCN(C)CC1 (centres undefined),-0.406,-0.428 (inactive),-0.709 (inactive),-1.14 (inactive),1.02 (inactive),-0.185 (inactive),-0.233 (inactive),-0.125 (inactive),-0.0252,1.64,1.11 (inactive),0.362,0.547,-3.1 (inactive)
CCOC(=O)CCN1C(=O)[C@H]2[C@H]3[C@H](O)[C@H](O)CC(=NNC(=O)OCc4ccc(OC)cc4)[C@@H]3CC[C@H]2C1=O,-0.54,0.458 (inactive),-1.24 (inactive),0.489 (inactive),-0.0242 (inactive),-0.217 (inactive),0.149 (inactive),0.237 (inactive),-1.14,-0.171,0.59 (inactive),0.05,-0.688,0.614 (inactive)
O=C1CCCC2OC12C(O)CCc1ccccc1 (centres undefined),-1.06,-0.372 (inactive),-0.397 (inactive),-0.103 (inactive),-0.127 (inactive),0.142 (inactive),0.637 (inactive),0.489 (inactive),0.145,-0.0238,-0.128 (inactive),-0.213,0.307,-0.663 (inactive)
COC(=O)[C@H](C)NC(=O)CCC1CC(OC(=O)NCc2ccc3c(c2)OCO3)CC2(CCCC(COC(=O)NCCOc3ccccc3)O2)O1 (some centres undefined),0.658,-0.565 (inactive),-0.951 (inactive),-1.61 (inactive),0.875 (inactive),-1.31 (inactive),-0.388 (inactive),-0.915 (inactive),0.891,-0.105,-0.045 (inactive),0.588,-1.79,-2.45 (inactive)
CC(CCN1CCc2nc(-c3ccccc3)c(-c3ccccc3)cc2C1)=NO[C@H](C)c1cn([C@@H]2COC[C@H]2O)nn1,-0.233,-0.799 (inactive),-0.869 (inactive),-0.0119 (inactive),0.408 (inactive),-0.462 (inactive),0.532 (inactive),0.705 (inactive),-0.639,0.063,-0.378 (inactive),0.175,0.429,-5.45 (inactive)
CO[C@@H]1COC(=O)[C@H](C)NC(=O)[C@@H](C)COC(=O)CCC[C@H]1C,0.868,0.0728 (inactive),-0.516 (inactive),-0.926 (inactive),-0.892 (inactive),0.0233 (inactive),0.277 (inactive),-0.297 (inactive),-0.0734,-0.153,0.144 (inactive),0.652,-0.0339,-2.16 (inactive)
C[C@@H](c1ccccc1)N1C(=O)[C@H]2[C@H]3[C@H](O)C=CC(=O)[C@@H]3CC[C@H]2C1=O,-0.0507,-0.697 (inactive),0.711 (inactive),-0.366 (inactive),-0.319 (inactive),-0.701 (inactive),0.0826 (inactive),-0.286 (inactive),0.982,0.126,0.146 (inactive),0.014,-0.173,-0.308 (inactive)
CC(C)CON=C1C[C@@H](O)[C@@H](O)[C@@H]2[C@@H]3C(=O)N([C@@H](C)c4ccccc4)C(=O)[C@@H]3CC[C@H]12,0.0096,-1.45 (inactive),-0.0393 (inactive),-0.0804 (inactive),0.07 (inactive),0.351 (inactive),0.595 (inactive),0.675 (inactive),0.333,-0.166,-0.0093 (inactive),0.402,0.529,0.0364 (inactive)
O=C1[C@H]2[C@H]3[C@H](O)[C@H](O)CC(=NO[C@@H]4O[C@H](CO)[C@@H](O)[C@H](O)[C@H]4O)[C@H]3CC[C@H]2C(=O)N1Cc1ccc2c(c1)OCO2,0.777,-0.159 (inactive),0.466 (inactive),0.461 (inactive),-0.249 (inactive),0.929 (inactive),0.76 (inactive),0.385 (inactive),0.367,-0.4,-0.0799 (inactive),0.0812,0.185,-0.567 (inactive)
COc1ccc(COC(=O)NN=C2C[C@@H](O)[C@@H](O)[C@@H]3[C@@H]4C(=O)N(c5ccc(F)cc5F)C(=O)[C@@H]4CC[C@@H]23)cc1,0.631,0.64 (inactive),0.527 (inactive),0.0922 (inactive),-0.176 (inactive),0.968 (inactive),0.583 (inactive),0.644 (inactive),0.635,-0.173,-0.413 (inactive),-0.0386,-0.351,-3.33 (inactive)
CCOC(=O)[C@H](Cc1ccccc1)NC(=O)CCC1CC(OC(=O)NCc2ccc3c(c2)OCO3)CC2(CCCC(COC(=O)NCC(c3ccccc3)c3ccccc3)O2)O1 (some centres undefined),0.56,-1.14 (inactive),0.328 (inactive),-0.219 (inactive),0.405 (inactive),0.445 (inactive),0.816 (inactive),0.381 (inactive),0.909,-0.0351,0.48 (inactive),0.308,-0.909,-3.45 (inactive)
Cc1cc2c(c(=O)o1)[C@H](O)[C@H]1O[C@H]1C2=O,0.145,-2 (inactive),-1.19 (inactive),0.44 (inactive),-0.282 (inactive),-0.627 (inactive),-0.973 (inactive),-0.662 (inactive),-0.764,-0.176,0.326 (inactive),-0.311,-0.811,-4.87 (inactive)
CCCNC(=O)OC[C@H]1O[C@H](CCON=C[C@@H](OC)[C@H](C)C=CCC(=O)OC)C=C[C@@H]1Oc1ccc(OC)cc1,0.173,0.746 (inactive),0.345 (inactive),0.329 (inactive),-0.537 (inactive),0.198 (inactive),0.356 (inactive),0.138 (inactive),1.95,-0.0361,0.228 (inactive),0.162,0.232,-5.88 (inactive)
CC(C)CON=C1[C@H]2CCn3c(=O)n(-c4ccccc4)c(=O)n3[C@H]2[C@H](O)[C@@H]2O[C@H]12,-0.771,-0.813 (inactive),-1.21 (inactive),-0.422 (inactive),-0.225 (inactive),0.0254 (inactive),0.276 (inactive),0.596 (inactive),-0.822,-0.032,0.142 (inactive),0.263,-1.94,-0.738 (inactive)
CCOC(=O)NN=C1C[C@@H](O)[C@@H](O)[C@@H]2[C@@H]3C(=O)N(C(C)(C)C)C(=O)[C@@H]3CC[C@@H]12,-0.119,0.381 (inactive),-0.387 (inactive),0.0062 (inactive),-0.495 (inactive),-1.23 (inactive),-0.654 (inactive),-0.0961 (inactive),-0.559,0.167,0.63 (inactive),-0.145,0.439,-1.69 (inactive)
C=CC[C@@H]1C=C[C@H](ON=C2c3cc(OC)ccc3O[C@H](c3cccc(OC)c3)[C@H]2O)[C@@H](CO)O1,-1.38,-0.903 (inactive),-1.15 (inactive),-0.726 (inactive),0.113 (inactive),-0.7 (inactive),0.57 (inactive),0.741 (inactive),-1.37,-0.0834,0.0897 (inactive),-0.479,0.888,-5.69 (inactive)
O=C1[C@H]2[C@H]3[C@H](O)[C@H](O)CC(=NOC[C@@H](O)COCc4ccco4)[C@H]3CC[C@H]2C(=O)N1Cc1ccc2c(c1)OCO2,0.102,0.684 (inactive),-0.293 (inactive),-0.566 (inactive),-0.85 (inactive),0.0885 (inactive),0.786 (inactive),1.11 (inactive),0.263,0.0049,0.525 (inactive),0.127,0.436,-0.743 (inactive)
CO[C@H]1COC(=O)CC=C[C@H](C)[C@@H](NS(=O)(=O)c2ccc(C)cc2)COC(=O)CC=C[C@@H]1C,0.55,-1.66 (inactive),-0.31 (inactive),-2.98 (inactive),-0.573 (inactive),-4.14 (inactive),-0.721 (inactive),-1.03 (inactive),-0.203,-0.255,-0.116 (inactive),0.0878,-0.648,1.31 (inactive)
O=C1[C@H]2[C@H]3[C@H](O)[C@H](O)CC(=NOCc4ccccc4)[C@@H]3CC[C@H]2C(=O)N1C1CCCCC1,-0.116,-3.16 (inactive),-0.321 (inactive),0.35 (inactive),1.29 (inactive),0.594 (inactive),-0.315 (inactive),-0.881 (inactive),-0.456,-0.144,-0.112 (inactive),0.0602,-0.368,-5.72 (inactive)
CC(CCN1CCc2nc(-c3ccccc3)c(-c3ccccc3)cc2C1)=NO[C@@H](C)c1cn([C@H](CO)Cc2ccccc2)nn1,-1.41,-3.25 (inactive),-0.996 (inactive),-1.81 (inactive),-0.23 (inactive),-2.23 (inactive),-0.249 (inactive),-0.147 (inactive),-0.914,-0.376,-0.416 (inactive),-0.346,-0.17,-4.81 (inactive)
COc1ccc(O[C@@H]2[C@H](O)CO[C@H]2C=CC#Cc2ccccc2)cc1,0.0873,-0.274 (inactive),-0.107 (inactive),0.18 (inactive),0.578 (inactive),0.905 (inactive),-0.01 (inactive),-0.812 (inactive),0.268,0.116,-0.0908 (inactive),0.799,-0.456,-3.09 (inactive)
